Screening results: PubChem BioAssay, several laboratories
PKA inh: PKA (human) kinase inhibition; 0.1% of 65,000 active; P17612; PKA Kemptide phosphorylation, Kinase-Glo ATP luminescence; inhibition, % at 6 µM;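 active = inhibition above the screen-wide mean inhibition plus 3 SD, cut at about 21% in these data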
HER2 expr 66K: lowers expression of human Her2 kinase; P04626; SKBR-3 HER2 protein level, AlphaScreen, 18-24 h; active compounds read low; HER2 level % of control, % at 10 µM; 0.69% of 65,000 active;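 active = HER2 level under 5% of the carrier-only control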;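 note: lower value means stronger loss of Her2 protein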
ROCK2 blocker: blocks human Rho kinase 2 activity. O75116. purified ROCK2, Kinase-Glo ATP depletion luminescence. inhibition, % at 6 µM. 0.35% of 60,000 active. AID 604;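 active = inhibition above the screen-wide mean inhibition plus 3 SD, cut at about 18% in these data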
Target sequence (O75116 whole entry, looked up): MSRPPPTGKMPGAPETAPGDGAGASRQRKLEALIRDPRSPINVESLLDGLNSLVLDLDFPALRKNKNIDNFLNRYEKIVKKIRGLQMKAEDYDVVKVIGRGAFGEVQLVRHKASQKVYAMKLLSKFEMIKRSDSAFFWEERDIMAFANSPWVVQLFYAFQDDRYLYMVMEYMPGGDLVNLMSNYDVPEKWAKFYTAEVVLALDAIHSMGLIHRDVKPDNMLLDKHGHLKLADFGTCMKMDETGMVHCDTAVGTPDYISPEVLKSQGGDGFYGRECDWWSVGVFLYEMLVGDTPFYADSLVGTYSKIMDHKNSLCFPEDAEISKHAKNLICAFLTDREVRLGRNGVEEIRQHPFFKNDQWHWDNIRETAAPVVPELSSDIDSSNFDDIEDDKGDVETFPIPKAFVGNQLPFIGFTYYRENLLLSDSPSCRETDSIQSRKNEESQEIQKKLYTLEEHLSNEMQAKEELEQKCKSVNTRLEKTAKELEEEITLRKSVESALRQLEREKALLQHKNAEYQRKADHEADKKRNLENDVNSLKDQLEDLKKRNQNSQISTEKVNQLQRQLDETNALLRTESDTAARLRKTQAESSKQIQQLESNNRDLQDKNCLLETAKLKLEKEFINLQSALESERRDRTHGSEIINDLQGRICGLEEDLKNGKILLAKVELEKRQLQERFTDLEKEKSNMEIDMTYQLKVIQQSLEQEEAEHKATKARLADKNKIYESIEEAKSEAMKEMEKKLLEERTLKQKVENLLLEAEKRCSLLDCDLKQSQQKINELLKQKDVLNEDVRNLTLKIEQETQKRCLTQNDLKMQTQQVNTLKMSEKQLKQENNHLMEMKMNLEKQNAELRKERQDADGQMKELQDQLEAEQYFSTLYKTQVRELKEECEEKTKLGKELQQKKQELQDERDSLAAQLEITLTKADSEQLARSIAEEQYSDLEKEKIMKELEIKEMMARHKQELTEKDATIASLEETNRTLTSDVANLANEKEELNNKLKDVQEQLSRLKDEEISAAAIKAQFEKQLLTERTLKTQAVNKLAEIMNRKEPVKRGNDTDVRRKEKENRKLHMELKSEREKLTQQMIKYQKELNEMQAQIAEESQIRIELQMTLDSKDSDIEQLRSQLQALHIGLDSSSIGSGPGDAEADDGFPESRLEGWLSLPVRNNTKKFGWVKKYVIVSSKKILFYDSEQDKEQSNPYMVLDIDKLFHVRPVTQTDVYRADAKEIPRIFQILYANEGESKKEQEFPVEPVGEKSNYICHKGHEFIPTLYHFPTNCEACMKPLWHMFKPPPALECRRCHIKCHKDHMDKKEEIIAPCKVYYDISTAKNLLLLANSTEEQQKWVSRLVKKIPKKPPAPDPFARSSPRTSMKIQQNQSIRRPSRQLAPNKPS
JNK3 inh: inhibitors of human JNK3 kinase; 0.61% of 60,000 active; P53779; purified JNK3 kinase activity, HTS; AID 746; inhibition, % at 8 µM; in the data active = inhibition above about 17%
SK-BR-3 tox 24h: SK-BR-3 proliferation inhibitors; SK-BR-3 viability, CellTiter-Glo ATP luminescence, 24 h; active compounds read low; viability, % at 10 µM; 0.47% of 41,000 active; AID 847;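 active = viability at or below the median of all test compounds minus 3 SD, in both replicates if run twice, cut at about 45% in these data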
Large screens that a line does not name were inactive. Compounds with a hit are over-represented: about 1.5% of the library has one in this group of screens.

Cc1ccccc1-n1nc(C)c2cc(C(=O)N3CCOCC3)sc21	JNK3 inh 23.2
COc1ccc(CNc2ccc(C(=O)O)cc2)cc1	HER2 expr 66K -30.2
Clc1ccccc1-c1nn2c(-c3ccncc3)nnc2s1	ROCK2 blocker 19.1 (no result: HER2 expr 66K)
Cc1ccc2nc(C)cc(OCC(=O)O)c2c1	none
CC(Sc1nnnn1-c1ccccc1)C(=O)Nc1ccc(Cl)cn1 (stereo unspecified)	none (no result: SK-BR-3 tox 24h)
Cc1ccc(Nc2cc(-n3nc(C)cc3C)ncn2)cc1	JNK3 inh 30.5 (no result: SK-BR-3 tox 24h)
O=C1NCCCC2c3cc(O)c4ccccc4c3OC12N1CCCCC1 (stereo unspecified)	SK-BR-3 tox 24h 5.1
COCCn1cnc2c(c1=O)c1nc3ccccc3nc1n2/N=C/c1cccc(OC)c1OC	HER2 expr 66K -0.7
Nc1cccc2cnccc12	ROCK2 blocker 25.6
CCn1c(SCC(=O)N2CCOCC2)nc2sc3c(c2c1=O)CCCC3	none
CCC(=O)N1CCN(CCN=Cc2c(O)n(C3CCCCC3)c(=O)n(C3CCCCC3)c2=O)CC1	none (no result: SK-BR-3 tox 24h)
CCc1nnc(NC(=O)c2ccc(S(=O)(=O)N(CC)Cc3ccccc3)cc2)o1	none
CC(C)Cn1c(=O)c(C(=O)Nc2ccncc2)c(O)c2ccccc21	HER2 expr 66K -13.2
COc1cc2nc(N3CCN(C(=O)c4ccco4)CC3)nc(N)c2cc1OC	SK-BR-3 tox 24h 43.9
CC(C)C[C@H](N)c1nnc(S(=O)(=O)Cc2ccc(F)cc2)o1	SK-BR-3 tox 24h 32.7
COc1cccc(Cn2c(NCc3ccco3)nc3c2c(=O)n(C)c(=O)n3C)c1	none
CCOC(=O)c1c(NC(=O)CSc2n[nH]c(N)n2)sc(CC)c1C	HER2 expr 66K -33.4 (no result: SK-BR-3 tox 24h)
CN(C)c1ccc(-c2nn3c(-c4ccccc4Cl)nnc3s2)cc1	none
Cc1ccc(-c2csc3ncnc(Sc4nnc(CN5CCCCCC5=O)o4)c23)cc1	HER2 expr 66K -25.4 (no result: SK-BR-3 tox 24h)
COc1ccc2nc(C)cc(N3CCOCC3)c2c1	none (no result: SK-BR-3 tox 24h)
CN(c1ccc(C(=O)Nc2nccs2)cc1)S(=O)(=O)c1ccccc1	JNK3 inh 27.9
Cc1[nH]c2ccc(CNS(=O)(=O)c3ccc(S(=O)(=O)N4CCOCC4)cc3)cc2c1C	none (no result: ROCK2 blocker, JNK3 inh, SK-BR-3 tox 24h)
COc1ccc2[nH]c(=O)c3c(c2c1)OC(C)(C)C=C3	ROCK2 blocker 22.8
COC(=O)CSc1nnc(-c2ccc(S(=O)(=O)N3CCCCC3)cc2)o1	none
O=C(CSc1n[nH]c(-c2ccc(S(=O)(=O)N3CCCCC3)cc2)n1)Nc1nccs1	none
COC(=O)Cn1cnc2c(nnn2-c2cccc(Cl)c2)c1=O	none (no result: SK-BR-3 tox 24h)
c1nc(N2CCCC2)c2[nH]cnc2n1	PKA inh 21.6 (no result: HER2 expr 66K, ROCK2 blocker, JNK3 inh, SK-BR-3 tox 24h)
COc1ccc(Cl)c(Cn2c(NCc3ccco3)nc3c2c(=O)n(C)c(=O)n3C)c1	HER2 expr 66K -25.7
CCOc1ccc(NC(=O)CN2C(=O)C3CCCN3C2=O)cc1 (stereo unspecified)	JNK3 inh 17.2 (no result: SK-BR-3 tox 24h)
Nc1nc(C2CC2)c(Sc2sc(N)nc2C2CC2)s1	none
CCOC(=O)C1CCN(C(=O)Nc2ccc(Cl)cc2Cl)CC1	none
Cn1cc(S(=O)(=O)Cc2ccc(F)cc2)c2ccccc21	none (no result: SK-BR-3 tox 24h)
CC(C)Cn1c(=O)c(C(=O)Nc2cnccn2)c(O)c2ccccc21	none
Cc1cc(N2CCOCC2)c2c(N)c(C)cc(C)c2n1	ROCK2 blocker 18.8
CC(=O)Nc1cc(OC(C)=O)c2nonc2c1OC(C)=O	HER2 expr 66K -6.9, ROCK2 blocker 83.8, JNK3 inh 47.2, SK-BR-3 tox 24h 2.2
O=C1NCCCC2c3c(cc(Br)c(O)c3Br)OC12N1CCOCC1 (stereo unspecified)	none
O=C(CN1C(=O)c2ccccc2S1(=O)=O)N1CCN(Cc2ccc3c(c2)OCO3)CC1	SK-BR-3 tox 24h 39.7
CC(O)CCc1nc2ccc(C(=O)O)cc2[nH]1 (stereo unspecified)	HER2 expr 66K -18.9
CCCCN(CCCC)S(=O)(=O)c1ccc(C(=O)Nc2nnc(COC)o2)cc1	HER2 expr 66K -16.9
Cc1cc2c(ccc3[nH]onc32)n1	PKA inh 28.6, ROCK2 blocker 18.5
CC(C)(C)OC(=O)NCCc1nnc(S(=O)(=O)Cc2ccc(Cl)cc2Cl)o1	HER2 expr 66K -16.0
CC(=O)C1=C(C)Nc2ncnn2C1c1ccc(Cl)cc1 (stereo unspecified)	none (no result: SK-BR-3 tox 24h)
COc1cc2nc(N3CCN(C(=O)C4COc5ccccc5O4)CC3)nc(N)c2cc1OC (stereo unspecified)	none
O=C1CN(Cc2ccccc2)C(=NCc2ccco2)S1	none (no result: SK-BR-3 tox 24h)
Clc1cccc(-c2nnc(-c3ccccc3)o2)c1	HER2 expr 66K -8.2, SK-BR-3 tox 24h 18.3
N#Cc1cccc2cnccc12	none
Cc1ccc(-c2noc(C3CCCN(C(=O)c4ccc(F)cc4F)C3)n2)cc1 (stereo unspecified)	SK-BR-3 tox 24h 42.0
CCCCN(C)S(=O)(=O)c1ccc(C(=O)Nc2nnc(CSC)o2)cc1	SK-BR-3 tox 24h 43.4
CC(C)(C)OC(=O)NCCc1nnc(SCc2ccccc2Cl)o1	none
COc1ccc(N(C)C(=O)CCS(=O)(=O)c2cccc3nonc23)c(OC)c1	none (no result: HER2 expr 66K, ROCK2 blocker, JNK3 inh)
Cc1nn(-c2ccccc2)c2sc(C(=O)N3CCCCC3)cc12	none (no result: SK-BR-3 tox 24h)
O=C(NCc1ccccc1)c1n[nH]nc1-c1ccccc1O	none
O=C(COC(=O)c1ccccc1S(=O)(=O)N1CCCCC1)NCC(F)(F)F	none
CCn1c(SCC(=O)N2CCOCC2)nc2oc3c(Cl)cc(Cl)cc3c(=O)c2c1=O	HER2 expr 66K -1.7
CCOc1ccc(Nc2cc(C)nc(-n3nc(C)cc3C)n2)cc1	none
CCOc1ccc2nc3c(cc2c1)CN(CCCO)C(=NCCOC)S3	none
CCOC(=O)N1CCN(C(=O)c2cn(CC)c3cc(N4CCN(C)CC4)c(F)cc3c2=O)CC1	none
O=S1(=O)C=C(Sc2nc3ccccc3s2)c2ccccc21	HER2 expr 66K -18.5, SK-BR-3 tox 24h 21.7
CC1(C)NC(=O)N(CC(O)CN2C(=O)NC(C)(C)C2=O)C1=O	SK-BR-3 tox 24h 42.9
Cc1ccccc1-n1nc2c(c1NC(=O)c1cc3ccccc3oc1=O)CS(=O)(=O)C2	HER2 expr 66K 1.1 (no result: ROCK2 blocker, JNK3 inh, SK-BR-3 tox 24h)
CCOC(=O)C1Cc2c([nH]c3ccccc23)C(C)N1 (stereo unspecified)	none
COC(=O)c1nnn(CC(=O)Nc2cccc(OC)c2)c1C(=O)OC	none (no result: ROCK2 blocker, JNK3 inh, SK-BR-3 tox 24h)
CC(C)c1nnc(NC(=O)CCS(=O)(=O)c2nc(-c3cccs3)cc(C(F)(F)F)n2)s1	HER2 expr 66K -19.0
CCOC(=O)C1=C(C)N=c2s/c(=C\c3ccncc3)c(=O)n2C1c1ccc2c(c1)OCO2 (stereo unspecified)	HER2 expr 66K -75.3 (no result: ROCK2 blocker, JNK3 inh)
CC1CCc2nc(N)c(C#N)c(-c3ccncc3)c2C1 (stereo unspecified)	JNK3 inh 17.1
COCCn1c(=NC(=O)CSCC(=O)Nc2cc(C)on2)sc2cc(C(=O)OC)ccc21	none (no result: ROCK2 blocker, JNK3 inh, SK-BR-3 tox 24h)
COC(=O)C1Cc2c([nH]c3ccccc23)CN1 (stereo unspecified)	HER2 expr 66K -19.1
Clc1ccccc1-c1nnc2sc(-c3ccncc3)nn12	ROCK2 blocker 23.3 (no result: SK-BR-3 tox 24h)
OCc1nn2c(c1Br)NC(c1ccccc1)CC2C(F)(F)F (stereo unspecified)	none
COc1ccc(S(=O)(=O)NCc2ccc(C(=O)O)cc2)cc1	none (no result: ROCK2 blocker, JNK3 inh, SK-BR-3 tox 24h)
COc1ccccc1NC(=O)c1sc2nc(-c3ccco3)ccc2c1N	HER2 expr 66K -0.3
